These results are taken from PubChem BioAssay (NCI).

Some test systems named below: HCT-15 colon; HT29 colon; SNB-75 CNS; SNB-19 CNS; U251 CNS; PC-3 prostate; SK-MEL-5 melanoma; UACC-62 melanoma; LOX IMVI melanoma; SK-MEL-28 melanoma.
What all share (assay): NCI-60 one-dose screen, 48 h (100 = growth as untreated, 0 = no growth, -100 = all killed)
Holding throughout (conditions): 10 µM unless noted

The panel holds about 83,000 compounds, 20% with a hit somewhere; the sample as a whole holds those more often.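 For each line, cells grew in 96-well plates with the test compound present at a single concentration for 48 hours.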 Unmarked numbers belong to inactive results. Calls of active or inactive are those of the source. The calls were made as follows: active = growth percent below 10; inactive = the rest.

With `CC(=O)c1nc(Nc2ccc(C)cc2)sc1C`, the growth in the test on HCT-15 colon is 94.1%; in the test with HT29 colon, 105%; in the test on SNB-75 CNS, 75%; with SNB-19 CNS it was 93.1%; in the test with U251 CNS it was 95.8%; with PC-3 prostate, 93.1%. Moreover, the growth in the test with SK-MEL-5 melanoma was 98.6%; in the test on UACC-62 melanoma, 98.6%; in the test on LOX IMVI melanoma, 100%; with SK-MEL-28 melanoma, 95.2%.
In the case of `CC/C=C\C[C@H](O)C/C=C1/C(=O)C=C[C@@H]1C/C=C\CCCC(=O)OC`, the growth with HCT-15 colon is -20.3% (active); in the test on HT29 colon, -54.7% (active); in the test with SNB-75 CNS it was 57.8%; with SNB-19 CNS, 35.2%; in the test with U251 CNS, -72.8% (active); in the test with PC-3 prostate, -11.3% (active). The growth is -84.7% (active) with SK-MEL-5 melanoma, -40.3% (active) in the test with UACC-62 melanoma, -76.9% (active) in the test on LOX IMVI melanoma and -34.3% (active) with SK-MEL-28 melanoma.
`c1ccc(-c2nc([P+](c3ccccc3)(c3ccccc3)c3ccccc3)c(N3CCOCC3)o2)cc1`: the growth was 79.3% with HCT-15 colon; 0.225% (active) with HT29 colon; 1.4% (active) in the test on SNB-75 CNS; 8.73% (active) in the test with SNB-19 CNS; 10.1% with U251 CNS; 6.1% (active) in the test with PC-3 prostate. In addition, the growth in the test with SK-MEL-5 melanoma was -93.1% (active); in the test with UACC-62 melanoma, -37.1% (active); in the test with LOX IMVI melanoma it was 4.66% (active); in the test on SK-MEL-28 melanoma it was 21.9%.
Take `Cc1ccc(NS(=O)(=O)c2ccc3c(c2)C2OCCC2C(c2ccc(C(=O)C(C)C)cc2)N3)cc1C` (stereo not given): the growth is 32.3% in the test on HCT-15 colon; 44.9% with HT29 colon; 61.8% in the test on SNB-75 CNS; 68.2% with SNB-19 CNS; 49.1% in the test on U251 CNS; 28.8% with PC-3 prostate. Besides, the growth in the test on SK-MEL-5 melanoma was -32.4% (active); with UACC-62 melanoma, 47.2%; with LOX IMVI melanoma, 64.2%; in the test with SK-MEL-28 melanoma, 51.3%.
On to `COc1cc(C(=O)/C=C/c2c(-c3ccc(F)cc3)nc3sc(C)cn23)cc(OC)c1OC`, for which the growth in the test on HCT-15 colon was 35.5%; in the test with HT29 colon, 41.5%; in the test on SNB-75 CNS, 50.1%; with SNB-19 CNS it was 66.5%; in the test with U251 CNS, 32.9%; with PC-3 prostate, 10.7%. Moreover, the growth in the test with SK-MEL-5 melanoma was -88.8% (active); in the test with UACC-62 melanoma, 23.1%; in the test with LOX IMVI melanoma, 25.1%; in the test on SK-MEL-28 melanoma it was 12.4%.
Regarding `O=C(c1ccccc1)c1c(/C=C/c2ccc(Cl)cc2)nc2ccccc2c1/C=C/c1cccs1`, the growth is 96.6% in the test on HCT-15 colon; 100% with HT29 colon; 84.1% in the test with SNB-75 CNS; 89.7% in the test with SNB-19 CNS; 93.5% with U251 CNS; 91.8% in the test with PC-3 prostate. The growth was 100% with SK-MEL-5 melanoma, 87.4% in the test with UACC-62 melanoma, 94.2% in the test with LOX IMVI melanoma and 102% with SK-MEL-28 melanoma.
For `COC(=O)[C@]12CC[C@@H](C)[C@H](C)[C@@H]1C1=CC[C@@H]3[C@@]4(C)C(C=O)=C[C@@](C)(COC(C)=O)C4=CC[C@@]3(C)[C@]1(C)CC2`, the growth is -41.6% (active) in the test with HCT-15 colon; -31.5% (active) in the test on HT29 colon; 15.7% in the test with SNB-75 CNS; 29.8% in the test with SNB-19 CNS; -25.8% (active) in the test with U251 CNS; 12.7% with PC-3 prostate. The growth in the test with SK-MEL-5 melanoma is -36.6% (active); in the test on UACC-62 melanoma it was -11.1% (active); in the test on LOX IMVI melanoma it was -93.7% (active); with SK-MEL-28 melanoma, -60.2% (active).
In the case of `CCCCc1ccc(Nc2ccc(Nc3ccc(CCCC)cc3S(=O)(=O)O)c3c2C(=O)c2ccccc2C3=O)c(S(=O)(=O)O)c1`, the growth was 104% with HCT-15 colon; 113% in the test on HT29 colon; 89.9% in the test with SNB-75 CNS; 104% with SNB-19 CNS; 103% in the test on U251 CNS; 39.1% in the test on PC-3 prostate. The growth was 91.9% in the test on SK-MEL-5 melanoma, 84.5% in the test on UACC-62 melanoma, 86.4% with LOX IMVI melanoma and 108% with SK-MEL-28 melanoma.
As for `O=C(NCCNc1cc(-c2cn(-c3ccccc3)nc2-c2cccc(O)c2)ccn1)Nc1ccccc1`, the growth was 62.7% in the test with HCT-15 colon; 27.3% in the test on HT29 colon; 66.2% in the test with SNB-75 CNS; 82.4% in the test with SNB-19 CNS; 56.4% in the test on U251 CNS; 45.7% with PC-3 prostate. For the same compound, the growth in the test on SK-MEL-5 melanoma was 63.9%; in the test with UACC-62 melanoma it was 70%; with LOX IMVI melanoma, 82.5%; with SK-MEL-28 melanoma, 103%.
Regarding `NC[C@H](O)c1ccc(O)c(O)c1`, the growth is 104% in the test on HCT-15 colon; 102% in the test with HT29 colon; 120% in the test with SNB-75 CNS; 112% in the test with SNB-19 CNS; 106% with U251 CNS; 99.7% in the test with PC-3 prostate. For the same compound, the growth in the test on SK-MEL-5 melanoma was 104%; in the test with UACC-62 melanoma it was 102%; in the test on LOX IMVI melanoma, 94.2%; in the test with SK-MEL-28 melanoma it was 116%.
Consider `C=C(C)[C@@H]1CC[C@]2(C(=O)NC3CCCCC3)CC[C@]3(C)[C@H](CC[C@@H]4[C@@]5(C)CCC(=O)C(C)(C)[C@@H]5CC[C@]43C)[C@@H]12`, for which the growth is 97.1% with HCT-15 colon; 85.7% in the test with HT29 colon; 85.6% in the test on SNB-75 CNS; 84.2% in the test with SNB-19 CNS; 84.9% in the test on U251 CNS; 60.1% in the test with PC-3 prostate. Moreover, the growth is 95.9% in the test on SK-MEL-5 melanoma, 76.9% in the test on UACC-62 melanoma, 92.2% in the test with LOX IMVI melanoma and 97.1% in the test on SK-MEL-28 melanoma.
As for `Cc1c2c(c(C)c3c1oc1cc(O)ccc13)C(=O)N(CCN1CCCCC1)C2=O`, the growth was 95.4% in the test with HCT-15 colon; 61.3% in the test on HT29 colon; 87.3% with SNB-75 CNS; 88.9% in the test on SNB-19 CNS; 86.4% with U251 CNS; 83.8% in the test on PC-3 prostate. For the same compound, the growth in the test with SK-MEL-5 melanoma is 96%; with UACC-62 melanoma, 99.2%; with LOX IMVI melanoma, 95.4%; in the test on SK-MEL-28 melanoma, 106%.
